Compound activity: PubChem, National Center for Advancing Translational Sciences (NCATS)
Hits are enriched below; roughly 5.4% of the tested compounds scored in any of these assays.
15-hLO-2 inh: blocks human 15-lipoxygenase 2 activity; O15296; purified 15hLO-2, xylenol orange hydroperoxide absorbance; Potency, µM (series often up to 57.1 µM), actives largely listed as inhibitors; 0.56% of 110,000 active; also: nearly all actives have a fitted effect of over 60% in size
Target sequence (O15296 whole entry, looked up): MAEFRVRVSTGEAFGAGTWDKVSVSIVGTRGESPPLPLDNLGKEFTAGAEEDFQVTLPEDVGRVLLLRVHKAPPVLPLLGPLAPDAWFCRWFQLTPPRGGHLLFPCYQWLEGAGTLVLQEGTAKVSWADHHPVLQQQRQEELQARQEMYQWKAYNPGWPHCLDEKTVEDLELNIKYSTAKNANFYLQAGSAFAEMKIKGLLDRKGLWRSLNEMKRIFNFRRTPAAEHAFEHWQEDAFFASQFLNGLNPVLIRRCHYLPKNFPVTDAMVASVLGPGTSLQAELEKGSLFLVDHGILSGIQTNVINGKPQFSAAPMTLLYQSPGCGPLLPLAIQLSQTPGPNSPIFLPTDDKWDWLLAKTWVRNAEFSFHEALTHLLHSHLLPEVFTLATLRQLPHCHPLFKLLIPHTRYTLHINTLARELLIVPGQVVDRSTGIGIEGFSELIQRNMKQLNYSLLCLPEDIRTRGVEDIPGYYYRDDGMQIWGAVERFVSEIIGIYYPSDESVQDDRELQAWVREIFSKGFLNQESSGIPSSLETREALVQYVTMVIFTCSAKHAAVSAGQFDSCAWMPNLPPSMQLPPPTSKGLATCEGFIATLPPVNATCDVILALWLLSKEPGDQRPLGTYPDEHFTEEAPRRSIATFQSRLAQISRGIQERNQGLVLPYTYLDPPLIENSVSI
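Read-out: hydroperoxide product oxidises ferrous iron, measured as xylenol orange complex via the 573-to-405 nm absorbance ratio after 30 min. Reaction: 50 nM enzyme, 15 min compound preincubation, 45 uM arachidonic acid, 90 min RT, Hepes pH 7.5 with Triton X-100.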
IMPase Li inh: membrane-permeable IMPase blocker, potentiated with lithium. CHO-M1 cells, IP1 TR-FRET (IP-One), carbachol + lithium. Potency, µM (doses to about 59.4 µM), most hits filed as inhibitors. AID 1457. 0.35% of 210,000 active;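 also: IP1 builds up when IMPase is blocked and the TR-FRET signal falls; nearly all actives have a fitted effect of over 50% in size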
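Steps: plate 2000 CHO-M1 cells per well and culture 16–30 h; add compound and lithium; incubate 30 min, 37C; add d2-IP1 tracer and Eu cryptate anti-IP1 antibody in lysis buffer; read after 10 min at room temperature.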
HPGD inh: blocks human HPGD enzyme activity; AID 894; P15428; 4.3% of 150,000 active; purified HPGD, NADH fluorescence kinetic, PGE2 substrate; Potency, µM, most hits filed as inhibitors; active = well fitted inhibition curve with a large enough effect, not every such curve was filed as active; inconclusive = small, poorly fitted or top-dose-only effect, or another doubt; inactive = no such curve, though single readings can be large or run the other way
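NADH formation kinetics: reaction with 30 uM PGE2 and 1 mM NAD+ (final), 20 nM enzyme, Tris-HCl pH 8 with Tween 20, after 15 min compound preincubation at room temperature. Fluorescence change, last versus first of five reads.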
PNC assembly inh: inhibitors of perinucleolar compartment assembly; 3.1% of 140,000 active; PC3M PTB-GFP, PNC prevalence imaging, 16 h; stronger effect = lower value; activity change (PNC), negative = inhibition, % at 10 µM;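 active = readout at or below -70, meaning at least 70% loss of cells showing the perinucleolar compartment, a nuclear body marking cancer cells; inconclusive = readout between -30 and a set limit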
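Compounds are pinned in duplicate onto adhered PC3M cells stably expressing GFP-tagged PTB and incubated 16 h at 37 C. Cells are then fixed, nuclei stained with Hoechst, and PNC-positive cells counted.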
ALOX12 inhib: inhibitors of human 12-lipoxygenase (ALOX12); purified 12-hLO, xylenol orange hydroperoxide absorbance; Potency, µM (doses to about 57.1 µM), most hits filed as inhibitors; 0.12% of 150,000 active; also: nearly all actives have a fitted effect of over 55% in size
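Purified human 12hLO (150 nM final) was preincubated with compounds for 15 min at room temperature in 25 mM Hepes pH 7.0, 0.01% Triton X-100, then reacted with 40 uM arachidonic acid for 30 min. Hydroperoxide was detected with ferrous iron/xylenol orange.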
IMPase cell inh: IMPase inhibition in cells; P97697; CHO-M1 cells, IP1 accumulation, HTRF TR-FRET ratio; inhibition (IP1 accumulation), % at 46.1 µM; 120,000 tested, under 10 active; AID 901; active = well fitted curve in the direction sought with a large enough effect in the signal ratio, not every such curve was filed as active; inconclusive = small, poorly fitted or top-dose-only effect, or a change in a side signal; inactive = no such curve, though single readings can be large or run the other way; the % refers to the signal ratio;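 also: cells stimulated with carbachol in lithium chloride buffer; higher means more IMPase inhibition seen as more IP1 and lower FRET ratio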
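Cellular IMPase inhibition is scored as a rise in cytosolic IP1, detected by competitive TR-FRET between d2-labelled IP1 and a europium anti-IP1 antibody. M1-expressing CHO cells were stimulated with carbachol for 30 min at 37C, with lithium (50 mM LiCl) present in the buffer.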
Large screens that a line does not name were inactive; ! = a repeat was not active. Unless noted, calls follow the shape of the dose curve; as a rule, active = well fitted curve in the direction sought with a large enough effect; inconclusive = small, poorly fitted or top-dose-only effect, or another doubt; inactive = no such curve, though single readings can be large; an effect the other way counts as inactive or inconclusive.

O=C(NCC1CCCO1)c1ccc2c(c1)OCO2 (stereo not given)	HPGD inh 2µM
c1ccc(CCc2nn3c(Cc4ccccc4)nnc3s2)cc1	HPGD inh 11.2µM
Oc1cc(Cc2ccccc2)cnc1CN1CCCCC1	HPGD inh 25.1µM
CCCOc1ccc(Cc2nc(N)nc(N)n2)cc1	none
O[C@@H](c1cc(-c2ccc(Cl)cc2)nc2ccccc12)C1CCCCN1 (stereo not given in full)	none (no result: 15-hLO-2 inh, PNC assembly inh, ALOX12 inhib, IMPase cell inh)
Cc1cc(C)c(-n2c(C)cc(/C=C3/NC(=O)NC3=O)c2C)c(C)c1	none
CCN1CCN(C(=S)c2ccc([N+](=O)[O-])cc2)CC1	HPGD inh 25µM (no result: 15-hLO-2 inh)
CCC[C@@H]1C[C@@]1(CCC)[C@@H](NC(=O)Oc1ccccc1)c1ccc(C(=O)OC)cc1	none (no result: PNC assembly inh, IMPase cell inh)
C=C(Br)CN(C)CC(=C)Br	none (no result: PNC assembly inh, IMPase cell inh)
C[N+](C)(N)Cc1nc(-c2ccc(Cl)cc2)no1	none (no result: PNC assembly inh, IMPase cell inh)
c1ccc(-c2cc(N3CCOCC3)nc(-c3ccccc3)n2)cc1	PNC assembly inh -83
CCOC(=O)c1sc2ncn(/N=C/c3ccccn3)c(=O)c2c1C	IMPase cell inh inconclusive
Cc1cc(C)c2nc(SCC(=O)N3CC(=O)Nc4ccccc43)c(C#N)cc2c1	HPGD inh inconclusive, PNC assembly inh -104 (no result: 15-hLO-2 inh)
COC(=O)c1ccc(-c2ccc(/C=N/N3C(=O)C4C5C=CC(C6CC56)C4C3=O)o2)cc1 (stereo not given)	HPGD inh 14µM (no result: 15-hLO-2 inh, IMPase cell inh)
O=c1cnc2cncnc2n1Cc1ccccc1	none (no result: HPGD inh, PNC assembly inh, ALOX12 inhib, IMPase cell inh)
COc1ccc(NC(=S)NNC(=O)C2CC2c2ccc(C)cc2)cc1 (stereo not given)	none (no result: 15-hLO-2 inh, IMPase cell inh)
COc1ccccc1N(CC(=O)Nc1cc(C)cc(C)c1)S(C)(=O)=O	none (no result: 15-hLO-2 inh, IMPase Li inh, HPGD inh, PNC assembly inh, ALOX12 inhib)
COCCNC(=O)c1noc2c1CCc1cc(OC)ccc1-2	HPGD inh 25.1µM
CC1(C)Oc2ccc(C#N)cc2[C@@H](OC2=CC(=O)CC2)[C@@H]1O	none (no result: 15-hLO-2 inh, HPGD inh, PNC assembly inh, ALOX12 inhib, IMPase cell inh)
C#C[C@]1(O)CC[C@H]2C3CCC4=Cc5oncc5CC4(C)C3CCC21C (stereo not given in full)	none (no result: 15-hLO-2 inh, IMPase Li inh, PNC assembly inh, ALOX12 inhib, IMPase cell inh)
CC1CCN(C(=O)Cn2cc(C(=O)C3CC3)c3ccccc32)CC1	PNC assembly inh -103.4 (no result: 15-hLO-2 inh)
COC(=O)C1=C(C(=O)OC)[C@@H]2N(C)c3ccc(OC)cc3[C@@]23C[C@@H](C(=O)OC)N(S(=O)(=O)c2c(C)noc2C)C3=N1	none (no result: 15-hLO-2 inh, PNC assembly inh, IMPase cell inh)
CCOC(=O)c1sc2ncn(/N=C/N(C)C)c(=O)c2c1C	PNC assembly inh -86
O=C(Oc1ccc2ccccc2c1)c1ccco1	none
Nc1nccc(-c2cccs2)n1	none (no result: 15-hLO-2 inh, HPGD inh, PNC assembly inh, ALOX12 inhib, IMPase cell inh)
Cc1cc(Cl)c(OCCOCCN2CCCC(C)C2)c(Br)c1 (stereo not given)	none (no result: 15-hLO-2 inh, HPGD inh, PNC assembly inh, ALOX12 inhib, IMPase cell inh)
CSCCC(NC(=O)c1ccc(Cl)cc1)C(=O)OCC(=O)c1ccc[nH]1 (stereo not given)	PNC assembly inh -119.3 (no result: 15-hLO-2 inh)
c1ccc2c(c1)[nH]c1nc(SCCN3CCOCC3)nnc12	HPGD inh 32µM
CCOc1cc(/C=C2\SC(=N)N(c3nonc3N)C2=O)ccc1OCCN1CCOCC1	none (no result: 15-hLO-2 inh, HPGD inh, PNC assembly inh, ALOX12 inhib, IMPase cell inh)
COc1cc(C=O)c([N+](=O)[O-])cc1OC	none (no result: PNC assembly inh, IMPase cell inh)
Nc1nnc(SCCCC(=O)c2ccc(Br)cc2)s1	HPGD inh 3.55µM (no result: 15-hLO-2 inh)
CCOc1ccc2nc(C)cc(Nc3cccc([N+](=O)[O-])c3)c2c1	PNC assembly inh -102 (no result: 15-hLO-2 inh, IMPase cell inh)
CN(c1ccccc1)c1ccc(/C=C(\CCC(=O)O)c2nc3ccccc3s2)cc1[N+](=O)[O-]	HPGD inh 25µM (no result: 15-hLO-2 inh, IMPase cell inh)
c1ccc(OCc2nn3c(-c4ccncc4)nnc3s2)cc1	IMPase cell inh inconclusive
O=S(=O)(c1ccc(Br)s1)N1CCc2ccccc2C1	PNC assembly inh -119 (no result: 15-hLO-2 inh)
CCN(C(=O)Cn1c(=O)n(-c2ccccc2)c(=O)c2ccc(C(=O)NCc3ccc4c(c3)OCO4)cc21)c1cccc(C)c1	none (no result: 15-hLO-2 inh, IMPase Li inh, HPGD inh, PNC assembly inh, ALOX12 inhib)
C=CCn1c(SCc2ccccc2C#N)nnc1-c1cc(Br)ccc1O	HPGD inh 14µM, PNC assembly inh inconclusive
O=C1/C(=C/Nc2ccc3c(c2)OCO3)CCc2ccccc21	15-hLO-2 inh inconclusive, HPGD inh 25µM
CSc1ccc2c(c1)N(CCC1CCCCN1C)c1ccccc1S2 (stereo not given)	PNC assembly inh -114.6 (no result: IMPase cell inh)
Cc1ccc(/C=C(\CCC(=O)O)c2nc3ccccc3s2)cc1[N+](=O)[O-]	PNC assembly inh inconclusive (no result: 15-hLO-2 inh, IMPase cell inh)
CCCNC(=O)c1c(NC(=O)c2ccccc2F)sc2c1CCCCC2	none (no result: 15-hLO-2 inh, IMPase Li inh, HPGD inh, PNC assembly inh, ALOX12 inhib)
COc1ccc2[nH]c(=O)c(CN(Cc3cccs3)C(=S)Nc3cccc(C)c3)cc2c1	HPGD inh inconclusive, PNC assembly inh -100 (no result: 15-hLO-2 inh)
O=S(=O)(c1ccccc1)N1CCC[C@@]2(CCN(c3ccncc3)C2)C1	none (no result: PNC assembly inh, IMPase cell inh)
O=S(=O)(c1cccc(C(F)(F)F)c1)N1c2ccccc2-n2cccc2[C@H]1c1cccnc1	none (no result: PNC assembly inh, IMPase cell inh)
Clc1ccccc1-c1nnc2sc(-c3cccs3)nn12	HPGD inh 28µM
COc1ccc(Cl)cc1-c1ccc(C(=O)O)s1	HPGD inh inconclusive (no result: PNC assembly inh, IMPase cell inh)
Cc1cc(NC(=O)NC(C(F)(F)F)C(F)(F)F)no1	none (no result: 15-hLO-2 inh, HPGD inh, PNC assembly inh, ALOX12 inhib, IMPase cell inh)
